Measurements taken from ChEMBL document CHEMBL1157539, “Thousands of chemical starting points for antimalarial lead identification” (Nature, 2010).

system: Plasmodium falciparum; assay: GSK_TCMDC: Inhibition of Plasmodium falciparum 3D7 in whole red blood cells, using parasite LDH activity as an index of growth. Test compounds present at 2uM; format: functional

Going from CCNc1cc(C(=O)N[C@@H](Cc2ccco2)[C@H](O)CNC2CCCCC2)cc(N2CCCCS2(=O)=O)c1.Cl to O=C(CC1CCCCC1)NCC(NCCCNc1cc(=O)c2ccccc2[nH]1)c1cc(Br)cc(Br)c1 (stereo not drawn), the Inhibition rises from 91% to 95%.

Compared with COCCNCc1cccc(-c2cc3nccc(Nc4ccc(Oc5ccccc5)cc4)c3cc2Cl)c1, CCc1ccc(N2C(=O)C3C(Cc4ccc(OC(C)(C)C)cc4)NC4(C(=O)N(Cc5ccccc5)c5ccc(F)cc54)C3C2=O)cc1 (stereo not drawn) is lower in Inhibition: 99% for the first, 96% for the second.

Going from CCCCCCCN(Cc1ccc(OC(C)(C)C(=O)OCC)cc1)C(=O)Nc1ccccc1OCC to CC(C)CNC(=O)c1cncc(-c2ccc(CN(C)C3CCN(C)CC3)cc2)c1.O=C(O)C(F)(F)F, the Inhibition rises from 93% to 100%.

First: O=c1[nH]c2c(cc1CNC1CCCCC1)c(-c1ccc(F)cc1)nn2-c1ccccc1
Second: NC1CCCN(Cc2cccc(-c3ccc(-c4nc5cc(F)ccc5[nH]4)cc3)c2)C1.O=C(O)C(F)(F)F (stereo not drawn)
The Inhibition of the first is lower: 99% for the first, 100% for the second.

Going from CC(C)C(C(=O)Nc1ccc2c(c1)OCO2)c1ccc(Cl)cc1 (stereo not drawn) to Cl.N=c1n(Cc2ccccc2)c2ccccc2n1CC(O)c1ccc(Cl)c(Cl)c1 (stereo not drawn), the Inhibition falls from 98% to 95%.

First: COc1ccccc1C1CCN(C2CCC(NC(=O)/C=C/c3ccc(C(F)(F)F)cc3)CC2)CC1 (stereo not drawn)
Second: COc1c(CCNCCCCNCCc2cc(Cl)c3ccccc3c2OC)cc(Cl)c2ccccc12.CS(=O)(=O)O
The Inhibition of the first is lower: 88% for the first, 99% for the second.

Compound Cc1ccc(N2C(N)=NC(N)=NC2(C)C)cc1Cl.Cl has an Inhibition of 90%.
